In all, about 16,000 compounds went through this assay and about 2,600 (16%) were called active. Roughly 20% stayed inconclusive and do not appear here. Calls come from the whole dose curve; as a rule, active = well fitted curve in the direction sought with a large enough effect; inconclusive = small, poorly fitted or top-dose-only effect, or effect the other way; inactive = no such curve, though single readings can be large or run the other way. Only a sample is shown.
molecular target: Cytochrome P450 2D6 (Homo sapiens) (UniProt P10635); assay: Cytochrome panel assay with activity outcomes; conditions: recombinant CYP, pro-luciferin dealkylation, luminescence, p450-cyp2d6; series mostly up to 57.1 µM
Sequence (P10635 whole entry, looked up): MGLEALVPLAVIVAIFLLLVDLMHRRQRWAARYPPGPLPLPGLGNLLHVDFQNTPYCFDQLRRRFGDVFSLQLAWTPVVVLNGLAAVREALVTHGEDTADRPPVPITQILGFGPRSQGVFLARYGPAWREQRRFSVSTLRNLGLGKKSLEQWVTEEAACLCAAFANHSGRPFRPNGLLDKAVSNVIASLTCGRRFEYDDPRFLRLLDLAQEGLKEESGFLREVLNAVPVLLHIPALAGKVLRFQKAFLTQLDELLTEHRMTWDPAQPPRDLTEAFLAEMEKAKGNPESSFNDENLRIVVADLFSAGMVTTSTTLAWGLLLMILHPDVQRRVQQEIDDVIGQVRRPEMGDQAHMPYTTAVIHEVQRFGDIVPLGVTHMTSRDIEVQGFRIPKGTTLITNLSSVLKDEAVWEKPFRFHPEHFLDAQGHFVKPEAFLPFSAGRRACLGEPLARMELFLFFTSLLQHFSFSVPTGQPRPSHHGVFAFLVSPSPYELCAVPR
% is set by controls: 0 for no effect and ±100 for the full control effect.

Q: How did the activity, negative = inhibition turn out when `CCOC(=O)c1c(C)c(C)n2c1NC(=O)C2` was run?
A: -4.83% [at 11.4 µM] (inactive)

Q: `CC(C)c1ccc2nc3sc(C(=O)N4CCc5ccccc5C4)c(N)c3cc2c1` was tested. Which AC50 did it give?
A: inactive

Q: `CC1(C)OCC([C@H](O)C2=CCCCC2=O)CO1` was tested. Which activity, negative = inhibition did it give?
A: 9.36% [at 11.4 µM] (inactive)

Q: Which AC50 does the source give for `COc1cc(C)c(Br)cc1S(=O)(=O)NCc1ccccc1` here?
A: inactive

Q: Which AC50 does the source give for `c1csc(CNc2ccnc(-c3ccc4c(c3)OCO4)n2)c1` here?
A: 0.501 µM (active)

Q: For `COc1cc(/C=C/C(=O)N2CCN(CC(O)COc3ccccc3)CC2)cc(OC)c1OC` (stereo unspecified), which AC50 is on record?
A: inactive

Q: `CCOC(=O)[C@H](N)/C=C(\C)CP(=O)(O)O` was tested. Which AC50 did it give?
A: 2 µM (active)

Q: How did the AC50 turn out when `COC(=O)[C@@]1(Cc2ccccc2)[C@H]2c3cc(C(=O)N4CCCC4)n(Cc4nc5ccccc5[nH]4)c3C[C@H]2CN1C(=O)c1ccccc1` was run?
A: 7.94 µM (active)

Q: For `COc1ccc2c(c1)nc(SCC(=O)c1ccc(Br)s1)n2C`, which AC50 is on record?
A: 5.01 µM (active)

Q: With `O=C(Nc1ccc(Cl)c(C(F)(F)F)c1)C1CCCN(S(=O)(=O)c2cnc[nH]2)C1` (stereo unspecified) as the compound, how does the AC50 read?
A: 3.98 µM (active)

Q: Which AC50 does the source give for `c1ncc(-c2ccc3c(c2)OCO3)c(NCCc2cnc[nH]2)n1` here?
A: 2.51 µM (active)

Q: With `COc1cc(NC(=O)c2cc3nc(-c4ccccc4)cc(-c4ccccc4)n3n2)cc(OC)c1OC` as the compound, how does the AC50 read?
A: inactive

Q: Which AC50 does the source give for `Cc1cc(C(=O)C(=O)NC(C)C)c(C)n1-c1ccc([N+](=O)[O-])cc1` here?
A: inactive

Q: For `CC[C@H]1C(=O)OC[C@H]1Cc1cncn1C`, which AC50 is on record?
A: inactive

Q: Which AC50 does the source give for `CCn1c(SCC(=O)NC2CCCc3ccccc32)nnc1-c1cccs1` (stereo unspecified) here?
A: inactive

Q: For `COCCNC(=O)COc1ccc(Oc2ccccc2)cc1`, which AC50 is on record?
A: inactive

Q: `CCSc1nc2ccccc2n1C(=O)/C=C\c1ccc(OC)c(OC)c1` was tested. Which AC50 did it give?
A: inactive

Q: For `O=C1[C@@H]2[C@H]3[C@H](O)[C@H](O)C/C(=N/OCc4ccccc4)[C@H]3CC[C@H]2C(=O)N1c1ccc(F)cc1F`, which activity, negative = inhibition is on record?
A: -7.87% [at 11.4 µM] (inactive)

Q: How did the AC50 turn out when `CCN(CC(=O)Nc1ccc2c(c1)OCCO2)C(=O)c1cccc(S(=O)(=O)N2CCOCC2)c1` was run?
A: inactive

Q: `O=C(c1ccncc1)N1CCC[C@@]2(CCN(c3ccccn3)C2)C1` was tested. Which AC50 did it give?
A: inactive

Q: With `FC(F)(F)c1cccc(N2CCN(CC3CC4C=CC3C4)CC2)c1` (stereo unspecified) as the compound, how does the AC50 read?
A: 2.51 µM (active)

Q: For `Cc1nc2cnc(N3CCN(C)CC3)nc2n(Cc2ccc(F)cc2)c1=O`, which AC50 is on record?
A: inactive

Q: How did the AC50 turn out when `NS(=O)(=O)c1cc(C(=O)O)cc(N2CCCC2)c1Oc1ccccc1` was run?
A: inactive

Q: How did the AC50 turn out when `CC(C)CCNC(=S)NC1CCCC1` was run?
A: inactive

Q: With `C[n+]1cn(CC(O)COCc2ccccc2)c2ccccc21` (stereo unspecified) as the compound, how does the AC50 read?
A: 1.12 µM (active)

Q: `Cc1cccc(CNc2cc(-c3ccc(N(C)C)cc3)ncn2)c1` was tested. Which AC50 did it give?
A: inactive

Q: With `CCOc1ccc(Cc2nccc3cc(OCC)c(OCC)cc23)cc1OCC` as the compound, how does the AC50 read?
A: inactive

Q: Which AC50 does the source give for `Cc1nnc(SCC(=O)NCC2CCCCC2)n(N)c1=O` here?
A: inactive

Q: For `COc1ccc(/C(C#N)=C/c2c(-c3ccc(Cl)cc3)nc3c(C)cccn23)cc1`, which AC50 is on record?
A: inactive

Q: With `C[N@@+]1(Cc2ccc(Cl)c(Cl)c2)CCC[C@@H]1c1ccc[n+](Cc2ccc(Cl)c(Cl)c2)c1` as the compound, how does the AC50 read?
A: 3.16 µM (active)

Q: `COc1ccc(-c2nc3cnc(N(C)C)nc3n(CCc3ccccc3)c2=O)cc1` was tested. Which AC50 did it give?
A: inactive

Q: `Cc1cccc2c1OCC/C2=N\NC(=O)COc1ccccc1` was tested. Which AC50 did it give?
A: inactive

Q: Which AC50 does the source give for `Cc1ccc(S(=O)(=O)CCc2nnc(NC(=O)COc3cccc(C)c3)s2)cc1` here?
A: inactive

Q: With `COC(=O)[C@@]1(Cc2ccc(OC)cc2)[C@H]2c3cc(C(=O)N(C)C)[nH]c3C[C@H]2CN1C(=O)c1ccccc1` as the compound, how does the AC50 read?
A: inactive

Q: Which AC50 does the source give for `COC(=O)c1c(-c2cc(OC)c(OC)c(OC)c2)c2ccnc(OCc3ncccn3)c2c(=O)n1Cc1ccnc(C)c1` here?
A: inactive

Q: How did the AC50 turn out when `Nc1ccccc1S[C@@H](C[N+](=O)[O-])c1ccc2c(c1)OCO2` was run?
A: 3.98 µM (active)

Q: Which AC50 does the source give for `CCOC(=O)CSc1cc(=O)n(C)c2cc(Cl)ccc12` here?
A: inactive

Q: For `O=c1[nH][nH]c(C(F)(F)F)c1C=Nc1ccccc1`, which AC50 is on record?
A: inactive

Q: For `CCCC[C@@H]1C[C@H]1C(NC(=O)c1ccccc1)c1ccccc1` (stereo partly specified), which AC50 is on record?
A: inactive

Q: Which AC50 does the source give for `Fc1ccc2c(c1)C1C=CCC1C(c1cc3c(cc1Br)OCO3)N2` (stereo unspecified) here?
A: inactive

Q: With `CCNC(=O)C1CC(=O)OC12CCCCC2` (stereo unspecified) as the compound, how does the AC50 read?
A: inactive

Q: For `O=C(O)CCC(O)=C1S(=O)(=O)OCCOS1(=O)=O`, which activity, negative = inhibition is on record?
A: -8.4% [at 11.4 µM] (inactive)

Q: Which AC50 does the source give for `COc1ccc(CO/N=C/c2c(C)[nH]c(=O)[nH]c2=O)cc1` here?
A: inactive

Q: With `Cc1nc2cnc(N3CCNCC3)nc2n(Cc2ccc(F)cc2)c1=O` as the compound, how does the AC50 read?
A: inactive

Q: For `C=C[C@]1(C)C[C@H](OC(=O)CO)[C@]2(C)C3C(=O)CC[C@]3(CC[C@H]2C)[C@H](C)[C@H]1O` (stereo partly specified), which activity, negative = inhibition is on record?
A: -10.6% [at 11.4 µM] (inactive)

Q: Which AC50 does the source give for `O=C(OCn1nnc2ccccc2c1=O)c1cccnc1` here?
A: inactive

Q: With `C[C@@H](N)C(=O)O` as the compound, how does the AC50 read?
A: inactive

Q: How did the AC50 turn out when `c1ccc(CCNc2nnnn2-c2ccccc2)cc1` was run?
A: inactive

Q: For `CC[N+](CC)(CC)CCOc1ccc(/C=C\c2ccccc2)cc1`, which AC50 is on record?
A: 7.94 µM (active)

Q: How did the activity, negative = inhibition turn out when `CCOC(=O)Nc1ccc2c(c1)N(C(=O)CCN1CCOCC1)c1ccccc1S2` was run?
A: -6.49% [at 25.6 µM] (inactive)

Q: With `NC(=O)C[C@H](N)C(N)=O` as the compound, how does the activity, negative = inhibition read?
A: -0.87% [at 11.4 µM] (inactive)

Q: `CCCC12CN3CC(CCC)(CN(C1)C3C(O)C(O)C(O)CO)C2=O` (stereo unspecified) was tested. Which AC50 did it give?
A: inactive

Q: For `Cn1c(=NC(=O)CCl)sc2ccccc21`, which AC50 is on record?
A: inactive

Q: `Cc1ccc(CSc2nnc(-c3ccncc3)n2CC2CCCO2)cc1` (stereo unspecified) was tested. Which AC50 did it give?
A: inactive

Q: Which AC50 does the source give for `CC1=C(CC(=O)O)c2cc(F)ccc2/C1=C\c1ccc(S(C)=O)cc1` (stereo unspecified) here?
A: inactive

Q: `COc1cc(CNCc2cccs2)cc(Br)c1OC` was tested. Which AC50 did it give?
A: 0.0562 µM (active)

Q: For `COC(=O)N1CCC2(CC1)CCN(c1ncccn1)CC2`, which AC50 is on record?
A: inactive

Q: With `COc1ccc(Cl)cc1C(=O)Nn1cnc2ccccc2c1=O` as the compound, how does the AC50 read?
A: inactive

Q: With `Cc1cccc(C)c1NC(=O)C[N+](C)(C)C` as the compound, how does the AC50 read?
A: inactive

Q: How did the AC50 turn out when `NC(=NCc1ccc(Cl)c(Cl)c1)NC(=O)c1nc(Cl)c(N)nc1N` was run?
A: 12.6 µM (active)

Q: How did the AC50 turn out when `O=C1c2cccc3c(Cl)ccc(c23)C(=O)N1O` was run?
A: inactive

Q: For `Cc1noc(C)c1COc1ccc(C(=O)NCC2CCCO2)cc1` (stereo unspecified), which AC50 is on record?
A: inactive

Q: For `CCC(=O)O[C@@]1(C(=O)SCF)[C@@H](C)C[C@H]2[C@@H]3C[C@@H](F)C4=CC(=O)C=C[C@@]4(C)[C@]3(F)[C@@H](O)C[C@]21C`, which AC50 is on record?
A: inactive

Q: For `COc1ccccc1CNc1ccnc(-c2ccoc2)n1`, which AC50 is on record?
A: 15.8 µM (active)

Q: For `C[C@@H]1CCC[C@H](C)N1`, which AC50 is on record?
A: inactive

Q: How did the AC50 turn out when `COc1cc2c(cc1OC)CN(CC(=O)Nc1ccc3c(c1)OCO3)CC2` was run?
A: 8.91 µM (active)
